# Screening data deposited in PubChem by several laboratories.
# An excerpt weighted towards active compounds, which were near 1% of everything screened.
# sEH inh – soluble epoxide hydrolase inhibitors, primary screen, biochemical, human sEH; recombinant human sEH enzymatic activity assay; inhibition, % at 2 µM; actives 0.34% (n = 91,000); AID 707, 2007; in the data active = inhibition above about 80%
# Target sequence (P34913 whole entry, looked up): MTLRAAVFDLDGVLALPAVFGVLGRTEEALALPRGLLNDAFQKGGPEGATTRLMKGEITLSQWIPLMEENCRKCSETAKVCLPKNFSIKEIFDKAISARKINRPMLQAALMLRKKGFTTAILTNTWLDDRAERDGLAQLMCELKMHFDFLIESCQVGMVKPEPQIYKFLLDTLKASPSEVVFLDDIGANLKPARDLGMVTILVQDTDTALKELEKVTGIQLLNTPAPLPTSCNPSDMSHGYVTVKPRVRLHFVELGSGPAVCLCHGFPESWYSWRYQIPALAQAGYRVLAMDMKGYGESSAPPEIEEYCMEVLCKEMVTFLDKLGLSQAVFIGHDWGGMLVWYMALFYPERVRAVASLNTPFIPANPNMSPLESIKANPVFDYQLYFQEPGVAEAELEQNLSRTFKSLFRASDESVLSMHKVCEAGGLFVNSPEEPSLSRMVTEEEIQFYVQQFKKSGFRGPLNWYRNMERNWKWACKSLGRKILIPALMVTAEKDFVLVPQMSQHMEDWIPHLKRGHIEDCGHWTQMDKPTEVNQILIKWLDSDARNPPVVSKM
# EphB4 ephrin blk – EphB4-ephrin-B2 interaction antagonists, primary screen, biochemical, TNYL-RAW peptide probe, fluorescence polarization. actives 0.15% (n = 97,000). Ephrin type-B receptor 4 (Homo sapiens), P54760. EphB4 LBD / TNYL-RAW-Alexa532 peptide. AID 720, 2007. inhibition, % at 7 µM;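 active = inhibition above the screen-wide mean inhibition plus 3 SD, cut at about 15% in these data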;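 also: 0% = DMSO wells and 100% = excess unlabeled TNYL-RAW peptide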
# PLK1 inh – human PLK1 kinase inhibitors, primary screen, biochemical, TR-FRET. recombinant PLK1 kinase, TR-FRET peptide phosphorylation. inhibition, % at 10 µM. actives 0.53% (n = 97,000). AID 619, 2007;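 active = inhibition of 50% or more in the single-concentration screen; inactive = inhibition below 50%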;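 also: 0% = DMSO max control and 100% = H-89 dihydrochloride min control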
# sEH activator – soluble epoxide hydrolase activators, primary screen, biochemical, human sEH; Bifunctional epoxide hydrolase 2 (Homo sapiens), P34913; purified human sEH enzymatic activity, activator screen; activation, % at 2 µM; actives 0.04% (n = 91,000); AID 717, 2007; in the data active = activation above about 37%
# PLK1 PBD inh – Plk1 polo box domain binding inhibitors, primary screen, biochemical, fluorescence polarization. actives 0.13% (n = 97,000). Serine/threonine-protein kinase PLK1 (Homo sapiens), P53350. Plk1 PBD phosphopeptide binding. AID 693, 2007. inhibition, %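 (tested at about 20 µM)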; in the data active = inhibition above about 34%, passing the limit was not always enough
# * marks the source's active call; other numbers are inactive results; . = not tested or not shown.
SMILES,sEH inh,EphB4 ephrin blk,PLK1 inh,sEH activator,PLK1 PBD inh
O=S(=O)(/N=C/c1c(O)ccc2ccccc12)c1cccs1,-7,-1,10,6,-15
CCOc1ccc(NC(=O)CNC(=O)c2cn(-c3ccccc3OC)c(=O)c3ccccc23)cc1,-4,-1,1,6,23
CN(C(=O)N1CCN(c2ccccn2)CC1)c1ccccc1,-8,15*,-8,8,-9
COc1ccc(-c2nc(CN3CCC(C(=O)N4CCc5ccccc54)CC3)c(C)o2)cc1OC,.,1,61*,.,-10
CCOC(=O)N1CCN(C(=O)C2CCN(Cc3nc(-c4ccccc4C)oc3C)CC2)CC1,.,-3,68*,.,13
CCn1cc(C(=O)N2CCOCC2)c(=O)c2cc(S(=O)(=O)N(C)C)ccc21,.,2,69*,.,24
O=S1(=O)CCN2C=Nc3sc4c(c3C2=N1)CCCC4,3,-12,-10,-3,11
O=C(NCc1cccs1)C1CCC(CNS(=O)(=O)c2cccc3nsnc23)CC1 (stereo unspecified),74,-8,-1,-75,15
O=C(CSc1nc2c(c(=O)n1-c1ccc(Br)cc1)SCC2)Nc1nccs1,-45,-3,-8,47*,1
O=C(NCCc1ccccc1)NC1CCCCC1,82*,-3,-7,-82,-9
COC(=O)c1[nH]c2cccc(OC)c2c1NC(=O)CCN1CCN(c2cccc(Cl)c2)CC1,-113,-1,-7,114*,-19
O=C(CCCOc1ccc(Cl)cc1Cl)Nc1ccncc1,8,5,54*,-12,-5
OCCNc1nc(SCc2ccccc2)nc2sc3c(c12)CCC3,-11,-1,-6,13,8
Cc1cc(C(=O)CSc2nnc(N)s2)c(C)n1CCc1ccc(Cl)cc1,6,0,-10,-7,-14
COC(=O)c1cc(NC(=O)Nc2ccccc2OC)cc(C(=O)OC)c1,15,3,-9,-13,-5
Nc1[nH]nc2nc(N3CCOCC3)nc(-c3ccccc3)c12,8,-6,68*,-8,-7
O=C1N(CC(=O)N2CCc3ccccc32)CCN1Cc1ccccc1Cl,2,-2,-8,-3,-4
CCc1nc(SCC(=O)c2cccs2)c2oc3ccccc3c2n1,.,-1,-4,.,-5
COc1ccc(C(=O)c2cnc(/N=C/N(C)C)s2)cc1,.,4,-5,.,2
CC(=O)Nc1cccc(NC(=O)CSc2nnc(Cc3cccn3C)n2-c2ccc(C)cc2)c1,.,16*,2,.,9
CC(=O)c1c(C)[nH]c(C(=O)CSc2nnc(-c3ccc(Cl)cc3)n2CC2CCCO2)c1C (stereo unspecified),-12,0,-12,12,-35
Cc1nc2cc(NC(=O)NCCC3=CCCCC3)ccc2o1,81*,-5,0,-81,17
Cc1ccc(S(=O)(=O)Nc2ccc3nc(-c4cccn4C)[nH]c3c2)cc1,-18,-2,-11,18,-5
COCCNC(=O)CN1CCC(NC(=O)Nc2ccccc2)CC1,22,2,-3,-23,-6
O=C(CC1(O)C(=O)Nc2ccccc21)c1ccccc1 (stereo unspecified),.,-1,65*,.,-12
SMILES,sEH inh,EphB4 ephrin blk,PLK1 inh,sEH activator,PLK1 PBD inh
O=C(CN1C(=O)NC2(CCCC2)C1=O)NCCC1=CCCCC1,13,16*,-6,-10,-3
Cn1c(=O)n(Cc2ccc(Cl)cc2)c2ccccc21,11,5,1,-11,15
CCOC(=O)N1CCN(C(=O)CSCc2nc(-c3ccccc3C)oc2C)CC1,-8,1,2,9,-9
CCN(CCCNC(=O)C1CCN(S(=O)(=O)N2CCC3(CC2)OCCO3)CC1)c1ccccc1,90*,0,-11,-90,-27
CC(C)CC(=O)NC(=S)NCCc1ccccc1,-10,16*,-13,11,1
O=C(CN1C(=O)c2ccccc2S1(=O)=O)Nc1ccc(S(=O)(=O)N2CCCC2)cc1,68,1,-16,-68,-6
CC(Sc1nnc(CNc2cccc3ccccc23)n1-c1ccccc1)C(=O)N/N=C/c1ccco1 (stereo unspecified),4,-1,-10,-1,17
CC(=O)Nc1ccc(OCC=C(Cl)Cl)cc1,0,16*,-11,-1,8
CC(C)=CCC(C)(C)C1OCCN1C(=O)Nc1ccccc1 (stereo unspecified),2,-1,-14,-3,7
COC(=O)c1[nH]c2ccccc2c1NC(=O)CN1CCN(c2cccc(Cl)c2)CC1,-9,3,-5,7,-5
CCc1nc(C)cn1S(=O)(=O)c1cc(C)c(OC)c(C)c1C,-2,1,-10,4,-26
Cc1cccc(/C=N/n2c(C)cc(C)c(C#N)c2=O)c1,1,11,-13,0,-10
CCNC(=O)/C(=C/c1ccco1)NC(=O)/C=C/c1ccccc1,-14,-17,-8,13,-3
CCCSc1n[nH]c(NC(C)=O)n1,.,-1,69*,.,7
O=C(CCC1CCCC1)NC1CCCCC1,42,4,-11,-43,-11
CC(C)OCCCNc1ncnc2c1cnn2-c1ccccc1,.,2,2,.,-12
c1ccc(CNc2ncnc3nc[nH]c23)cc1,-7,4,27,3,17
CC1CC(C)CN(C(=O)c2ccc3c(=O)n(Cc4ccc5c(c4)OCO5)c(=S)[nH]c3c2)C1 (stereo unspecified),85*,7,0,-84,-16
CCn1c(CSc2nccn2C)nc2cc(C(=O)O)ccc21,-8,15*,-4,8,30
CCC(=O)N1CCc2cc(S(=O)(=O)CCC(=O)NCCC3=CCCCC3)ccc21,86*,-2,-6,-87,42
Cc1ccc(NS(=O)(=O)c2ccc(NC(=O)c3cccc(NC(=O)C(C)C)c3)cc2)cc1,53,3,-14,-51,14
O=C(NCCC1=CCCCC1)C1CCN(C(=O)Nc2ccccc2)CC1,36,-4,-8,-37,24
CSc1ccccc1C(=O)Nc1cccc(C(C)O)c1 (stereo unspecified),10,-4,-17,-6,4
O=C(Nc1ccc(Cl)cc1)N1CCC(c2nc(-c3ccccc3Cl)no2)CC1,88*,1,-10,-88,-9
O=C(NC12CC3CC(CC(C3)C1)C2)N1CC2Cc3cccc(=O)n3C(C2)C1 (stereo unspecified),86*,3,-4,-86,5
Cc1ccc2c(c1)c1c(n2CC(O)CNC(CO)(CO)CO)CCCC1 (stereo unspecified),.,-4,63*,.,23
CCn1nc(CC(=O)Nc2ccc(-n3cnnn3)c(C)c2)c2ccccc2c1=O,93*,2,-5,-92,-25
COc1cc(O)oc1C=Nc1ccc(C(F)(F)F)cc1,17,3,-2,-16,-48
